# In the supplement of paper PMC6555819:
# Legend:
# Experiment in all cases: PBM binding z-score (relative to random genomic background probes); higher = stronger binding; sequences stand for … in GC…GCGATTGACAGCGTAGAATGAAGG
# [1] = tested on: FXR:RXRa (NR concentration 270 nM, RXRa partner concentration 90 nM)
# Summary of the method: (§1)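 The probes on custom Agilent 4×180K protein-binding microarrays were double-stranded, with 34-nt variable regions bearing direct-repeat seeds, single-nucleotide variants, half-site ablations and random human genomic background sequences. Incubation lasted 1 h with ligand-free nuclear receptor dimers in PBS pH 7.4, 2% milk, 0.02% Triton X-100, 1 mM DTT, 0.2 mg/mL BSA and 0.4 mg/ml salmon testes DNA. Antibodies against each partner (one per run) detected bound dimers, and fluorescence scans were regression-normalized. Binding z-scores take the random background probes as reference.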
# [2] = tested on: LXRa:RXRa (NR concentration 270 nM, RXRa partner concentration 90 nM)
# Summary of the method: as §1
# [3] = tested on: LXRa homodimer (NR concentration 270 nM)
# Summary of the method: as §1
# [4] = tested on: LXRb:RXRa (NR concentration 270 nM, RXRa partner concentration 90 nM)
# Summary of the method: as §1
# [5] = tested on: LXRb homodimer (NR concentration 270 nM)
# Summary of the method: as §1
# [6] = tested on: PPARa:RXRa (NR concentration 270 nM, RXRa partner concentration 90 nM)
# Summary of the method: as §1
# [7] = tested on: PPARg:RXRa (NR concentration 180 nM, RXRa partner concentration 90 nM)
# Summary of the method: as §1
# [8] = tested on: PPARg:RXRa 270nM:90nM, anti-RXR (NR concentration 270 nM, RXRa partner concentration 90 nM)
# Summary of the method: as §1
# [9] = tested on: PPARg:RXRa 30nM:10nM, anti-RXR (NR concentration 30 nM, RXRa partner concentration 10 nM)
# Summary of the method: as §1
# [10] = tested on: PPARg:RXRa 90nM:30nM, anti-RXR (NR concentration 90 nM, RXRa partner concentration 30 nM)
# Summary of the method: as §1
# [11] = tested on: PPARg:RXRa DBDmut IVT, anti-RXR (DBD mutation: RXRa K156A/R161A, NR concentration 270 nM, RXRa partner concentration 90 nM)
# Summary of the method: as §1
# [12] = tested on: PPARg:RXRa IVT, anti-PPARg (NR concentration 270 nM, RXRa partner concentration 90 nM)
# Summary of the method: as §1
# [13] = tested on: PPARg DBDmut:RXRa IVT, anti-PPARg (DBD mutation: PPARg1 K132A/R137A, NR concentration 270 nM, RXRa partner concentration 90 nM)
# Summary of the method: as §1
# [14] = tested on: PPARg DBDmut IVT, anti-PPARg (DBD mutation: PPARg1 K132A/R137A, NR concentration 270 nM)
# Summary of the method: as §1
# [15] = tested on: PPARg homodimer (NR concentration 180 nM)
# Summary of the method: as §1
# [16] = tested on: PXR:RXRa (NR concentration 270 nM, RXRa partner concentration 90 nM)
# Summary of the method: as §1
# [17] = tested on: PXR homodimer (NR concentration 270 nM)
# Summary of the method: as §1
# [18] = tested on: RARa:RXR (NR concentration 270 nM, RXRa partner concentration 90 nM)
# Summary of the method: as §1
# [19] = tested on: RARa homodimer (NR concentration 270 nM)
# Summary of the method: as §1
# [20] = tested on: RARb:RXRa (NR concentration 270 nM, RXRa partner concentration 90 nM)
# Summary of the method: as §1
Sequence,PBM binding z-score [1],PBM binding z-score [2],PBM binding z-score [3],PBM binding z-score [4],PBM binding z-score [5],PBM binding z-score [6],PBM binding z-score [7],PBM binding z-score [8],PBM binding z-score [9],PBM binding z-score [10],PBM binding z-score [11],PBM binding z-score [12],PBM binding z-score [13],PBM binding z-score [14],PBM binding z-score [15],PBM binding z-score [16],PBM binding z-score [17],PBM binding z-score [18],PBM binding z-score [19],PBM binding z-score [20]
CCTATTAGTTGACCATATGGGCAACCGAAGCTCG,0.27,0.454,0.368,0.353,0.853,-0.034,0.453,0.317,-0.521,-0.00655,0.421,1.14,0.935,0.461,0.842,0.0373,0.489,0.314,1.68,0.652
CAAACTAGGTAACAGAGGTCAAAGTCCGTGCGTA,5.29,6.1,7.34,5.38,1.74,5.84,6.67,6.35,3.97,5.74,6.99,6.88,1.9,1.28,4.37,6,3.25,6.67,1.62,4.11
GGAACGAGGGCAAGTTGATAACAGAGTTTGATGG,0.773,0.307,-0.071,0.262,-0.233,1.76,1.52,1.14,0.316,1.03,3.17,2.87,0.0927,0.0422,0.807,0.857,0.526,0.565,-0.181,2.38
TAGCCTAGGTCATGGGGCCAGTATAGTACGCATC,4.54,3.52,0.182,2.77,0.0614,4.31,3.62,3.29,0.919,2.66,1.84,3.72,0.968,-0.401,3.22,2.19,-0.641,3.54,0.443,3.94
ATCTCTAGGTAAAGATCAGTGAAAGATCGATAGA,0.248,0.153,0.0101,0.0437,0.463,0.624,1.04,1.14,0.487,0.992,1.79,1.45,0.659,1.08,0.78,-0.0968,0.169,0.174,0.687,0.0569
AAACCAAGGTGATCGTGAGGTCGTTGATACTAAC,1.87,1.29,0.284,1.13,-0.456,1.54,0.386,0.544,-0.322,0.389,0.846,1.19,0.252,0.247,0.649,3.05,1.5,2.16,-0.27,1.24
TCTTGTAGATCAATAGAGGTTAAGATAGTGCGCT,1.04,3.81,0.813,1.97,-0.0819,1.99,0.479,1.59,2.43,2.03,1.55,0.959,0.251,0.77,0.455,2.26,-0.0224,2.09,0.236,0.832
TGAATGAGGTTAAAGATCAGGGTACGTGGCGTCG,2.96,2.35,-0.149,1.67,0.353,4.43,5.59,6.33,4.71,6.42,2.05,3.93,1.21,0.291,1.09,2.14,-0.073,3.31,-0.532,2.21
CGAACTAGGTCATTGACCGGACAGTGAATAGTAA,5.26,4.95,2.4,3.37,0.0098,4.46,7.14,6.07,3.06,5.48,8.08,8.12,0.655,0.319,0.696,1.2,-0.102,1.93,0.169,3.61
AGAAAGAGGGCACGCTGAGTTGATAGCAGAGTAG,1.1,1.24,-0.317,0.624,-0.685,2.59,1.83,1.95,0.315,1.09,3.25,3.07,0.171,-0.413,0.723,1.85,-0.108,1.27,-0.166,2.74
ATCTATAGGTAACCAAGTTCAGTGAATGCCGAAC,0.275,0.814,0.873,0.556,0.386,1.01,0.856,0.848,0.142,0.641,2.37,1.81,0.555,1.09,0.665,2.46,2.08,0.857,0.671,1.3
ATCGAATGGTCGACGAGGTGAGTATACACCGTTT,-0.323,-0.552,-0.816,-0.341,-0.342,-0.212,0.744,-0.273,0.119,-0.347,-0.664,0.567,-0.0586,-0.0219,-0.342,-0.323,-0.282,-0.136,-0.0822,0.37
TCTTGTAGATCAAGTAGGTTAAGAAAGCCTGAGT,0.567,0.521,0.138,0.441,-0.306,1.17,-0.25,1.46,2.57,2.04,2.13,2.44,0.611,0.864,0.365,0.513,0.364,0.645,0.0237,0.154
TCTAGTTGTTCAAAGGTCACACACTCGAAATGCG,5.39,5.85,4.39,5.41,1.92,5.76,7.52,7.68,6.77,8.74,2.71,4.64,1.27,1.68,4.16,5.49,1.93,5.89,4.19,5
